Assay results reported in PubChem BioAssay.
Potency and affinity values are given separately. The source made the active and inactive calls. Entries that show only a call come without a potency. No rule for the calls is given here.

Test: OVCAR8 cell viability loss – plate reader, dry powder samples, PAX8 project, dose response (AID 743197)
Conditions: series mostly up to 35 µM

Structure (SMILES) | outcome
C[C@H](CO)N1C[C@H](C)[C@@H](CN(C)S(=O)(=O)c2ccc(Cl)cc2)OCCCC[C@H](C)Oc2ccc(NS(=O)(=O)c3ccc(Cl)cc3)cc2C1=O | inactive
C[C@H]1CN([C@@H](C)CO)C(=O)c2cc(NS(=O)(=O)c3ccccc3)ccc2O[C@@H]1CN(C)Cc1ccc(Oc2ccccc2)cc1 | inactive
C[C@@H]1CN([C@@H](C)CO)C(=O)Cc2cc(NC(=O)CCC(F)(F)F)ccc2O[C@H]1CN(C)Cc1ccc(-c2ccccc2)cc1 | inactive
C[C@@H]1CN([C@H](C)CO)C(=O)Cc2cc(NC(=O)Nc3ccc(F)cc3)ccc2O[C@H]1CN(C)Cc1ccc(Cl)c(Cl)c1 | inactive
C[C@@H]1CCCCO[C@H](CN(C)Cc2ccc(Cl)c(Cl)c2)[C@H](C)CN([C@@H](C)CO)C(=O)c2cc(NC(=O)Nc3ccccc3)ccc2O1 | inactive
COc1ccc(NC(=O)Nc2ccc3c(c2)CC(=O)N([C@H](C)CO)C[C@@H](C)[C@@H](CN(C)Cc2ccc(Oc4ccccc4)cc2)O3)cc1 | inactive
C[C@@H]1CCCCO[C@H](CN(C)Cc2ccc(C(F)(F)F)cc2)[C@H](C)CN([C@@H](C)CO)C(=O)c2cc(NS(=O)(=O)c3cccs3)ccc2O1 | inactive
O=C(Nc1ccc(Cl)c(Cl)c1)N[C@@H]1CC[C@H](CCn2cc(C3CCCCC3)nn2)O[C@H]1CO | inactive
COc1cccc(S(=O)(=O)N2CC[C@H]3[C@@H](CO)N(C)c4ccc(C#Cc5ccc(F)cc5)cc4[C@H]32)c1 | inactive
O=C(C[C@H]1CC[C@H]2[C@@H](COC[C@@H](O)CN2Cc2ccc(Oc3ccccc3)cc2)O1)N1CCCCC1 | inactive
C[C@@H]1CCCCO[C@H](CN(C)Cc2ccc(C(F)(F)F)cc2)[C@H](C)CN([C@H](C)CO)C(=O)c2cc(NS(=O)(=O)c3cccs3)ccc2O1 | inactive
C[C@@H]1CCCCO[C@@H](CN(C)Cc2ccc(C(F)(F)F)cc2)[C@@H](C)CN([C@@H](C)CO)C(=O)c2cc(NS(=O)(=O)c3ccc(F)cc3)ccc2O1 | inactive
O=S(=O)(c1ccccc1F)N1CC[C@@H]2[C@@H](CO)Nc3ccc(C4=CCCCC4)cc3[C@@H]21 | inactive
Cc1noc(C)c1S(=O)(=O)N(C)C[C@@H]1OCCCC[C@H](C)Oc2ccc(NS(=O)(=O)c3ccc(Cl)cc3)cc2C(=O)N([C@H](C)CO)C[C@@H]1C | inactive
COc1ccc(NC(=O)Nc2ccc3c(c2)C(=O)N([C@@H](C)CO)C[C@@H](C)[C@@H](CN(C)CC2CCCCC2)OCCCC[C@@H](C)O3)cc1 | inactive
C[C@@H]1CN([C@H](C)CO)S(=O)(=O)c2ccc(C#CC3CCCC3)cc2O[C@@H]1CN(C)C(=O)Cc1ccncc1 | inactive
